# Source: PubChem (NMMLSC)
# Most compounds without a hit are left out; they make up all but 1.9% or so of the library.
# Autofluor Jurkat = counter-screen for VLA-4 integrin: compound autofluorescence in Jurkat cells; fluorescence ratio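 (tested at 10 µM compound in the well)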; actives 0.61% (n = 24,000); AID 576; flow cytometry; active compounds read high; 1 = vehicle-only cell background;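 active = fluorescence ratio above 2.44, which is 1 plus 3 SD of all ratios; inconclusive = signal too bright to measure linearly, ratio around 10 or more; inactive = fluorescence ratio below 2.44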;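 note: green fluorescence of cells measured with 488 nm excitation and 530 nm emission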
# FPR ligand = binds the human formylpeptide receptor FPR; P21462; FPR-expressing cells, fluorescent ligand binding, flow cytometry; inhibition, % (concentration not given with the values); actives 0.74% (n = 24,000); AID 440;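 note: 0% = buffer wells and 100% = receptor blocker peptide wells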
# Prostate diff = LNCaP prostate cell differentiation activation. flow cytometry side scatter, 4 d. side scatter shift, % at 10 µM. actives 0.56% (n = 24,000). AID 795;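 active = side scatter shift above 30%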;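 note: androgen-responsive LNCaP prostate cancer cells in charcoal-stripped serum medium; percent of cells past a gate set so DMSO wells show 10% shift; higher shift means more granular cells and more differentiation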
# VLA-4 agonist = allosterically activates the human VLA-4 integrin; activation, % at 10 µM (by protocol); Jurkat cells, LDV-FITC binding, flow cytometry; 24,000 tested, under 10 active; P13612;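 active = fluorescent ligand binding to cells raised by more than 40% of the manganese-induced maximum; inconclusive = compound's own fluorescence above 85% of the ligand control signal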;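 note: 0% = ligand binding without compound and 100% = manganese-stimulated maximal binding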
# Target sequence (P13612 whole entry, looked up): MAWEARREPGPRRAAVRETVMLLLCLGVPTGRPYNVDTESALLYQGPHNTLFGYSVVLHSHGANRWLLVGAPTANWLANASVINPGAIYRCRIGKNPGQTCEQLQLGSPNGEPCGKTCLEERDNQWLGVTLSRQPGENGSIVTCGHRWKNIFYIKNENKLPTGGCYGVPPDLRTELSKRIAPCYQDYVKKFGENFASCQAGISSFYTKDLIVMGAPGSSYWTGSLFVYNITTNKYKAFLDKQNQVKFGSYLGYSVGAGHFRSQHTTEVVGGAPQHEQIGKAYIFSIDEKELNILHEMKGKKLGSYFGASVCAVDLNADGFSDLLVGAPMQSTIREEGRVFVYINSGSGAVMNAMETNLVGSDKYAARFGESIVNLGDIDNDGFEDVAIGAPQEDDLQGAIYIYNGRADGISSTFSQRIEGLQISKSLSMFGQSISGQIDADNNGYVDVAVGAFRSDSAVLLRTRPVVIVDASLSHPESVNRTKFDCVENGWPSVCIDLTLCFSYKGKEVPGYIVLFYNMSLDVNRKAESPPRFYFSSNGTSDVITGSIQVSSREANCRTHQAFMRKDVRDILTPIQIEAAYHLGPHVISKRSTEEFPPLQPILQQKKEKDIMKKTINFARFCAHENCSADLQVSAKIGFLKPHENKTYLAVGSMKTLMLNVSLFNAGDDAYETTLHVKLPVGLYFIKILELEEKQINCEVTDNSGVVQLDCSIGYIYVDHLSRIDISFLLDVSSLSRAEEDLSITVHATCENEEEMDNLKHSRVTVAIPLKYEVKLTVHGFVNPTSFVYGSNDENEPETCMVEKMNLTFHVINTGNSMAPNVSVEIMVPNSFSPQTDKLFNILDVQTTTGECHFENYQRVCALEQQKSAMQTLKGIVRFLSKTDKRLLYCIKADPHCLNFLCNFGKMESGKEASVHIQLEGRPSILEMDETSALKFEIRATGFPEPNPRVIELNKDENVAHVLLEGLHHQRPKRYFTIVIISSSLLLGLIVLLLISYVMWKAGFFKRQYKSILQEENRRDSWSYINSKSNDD
# FPRL1 binder = human FPRL1 ligand, with FPR counter-screen; P25090; FPRL1-expressing cells, fluorescent ligand binding inhibition, flow cytometry; inhibition, % (concentration not given with the values); actives 0.3% (n = 24,000); AID 441;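 note: 0% = buffer alone and 100% = receptor blocker peptide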
# VLA-4 antagonist = inhibitors of LDV-FITC ligand binding to Mn2+-activated human VLA-4 integrin; actives 0.2% (n = 24,000); Jurkat cells, LDV-FITC binding with Mn2+, flow cytometry; 100% = Mn2+-driven binding gain fully reversed; P13612; inhibition, % at 10 µM (by protocol);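 active = inhibition above 50%; inconclusive = compound itself fluorescent, judged against control cell fluorescence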;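 note: 0% = Mn2+ stimulated cells lacking compound and 100% = ligand binding without Mn2+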
# Numbers without * were called inactive; ? = inconclusive; nt = no result shown. Cut-off read from the data, not from the text of the source, unless noted: active = inhibition above about 30%; inconclusive = no clear call, values can overlap the other calls; inactive = below that.
SMILES,Autofluor Jurkat,FPR ligand,Prostate diff,VLA-4 agonist,FPRL1 binder,VLA-4 antagonist
CCOCCCNC(=O)c1cn(C)c(=O)c2cc(OC)c(OC)cc12,1.1,2,9,?,2,?
Cc1ccc(CCNC(=O)c2coc3nc4ccccc4nc23)cc1,4.2*,-3,7,?,-7,?
COC(=O)c1ccccc1S(=O)(=O)N(Cc1cc2cc3c(cc2[nH]c1=O)OCO3)C1CCCCC1,1.1,-10,41*,-7,-4,15
O=C1C(=O)N(CCCn2ccnc2)C(c2cccnc2)/C1=C(/O)c1ccc(Cl)cc1 (configuration not stated),nt,-3,nt,nt,5,nt
Cc1ccc(NC(=O)CC2Nc3ccccc3NC2=O)cc1Cl (configuration not stated),6.7*,-1,2,?,-1,?
Cc1nnc(NCc2n[nH]c(=O)c3ccccc23)c2ccccc12,1,8,33*,-1,0,-15
COCCCN1C(=O)C(O)=C(C(=O)c2ccco2)C1c1cccc(Br)c1 (configuration not stated),nt,70*,nt,nt,-7,nt
CC(C)c1cc(C(=O)Nc2cc(Cl)ccc2O)no1,3.8*,-19,6,?,-12,?
c1cc(-c2nc3ccccc3o2)nc(-c2nc3ccccc3o2)c1,1.1,-2,2,0,-2,-4
COc1ccc(OC)c(NC(=O)CSc2nnc(Cn3c(=O)sc4ccccc43)n2C)c1,0.98,-5,3,?,4,?
COc1ccc(Nc2nc(N3CCCC3)c3ccccc3n2)cc1,1.1,6,50*,-14,4,42
N#CCCN1CCN(S(=O)(=O)c2ccc(S(=O)(=O)NC3CCCC3)cc2)CC1,1.1,-1,3,2,-2,-9
CC(C)(C)OC(=O)N1CCC(C(=O)N2CCCCCC2)CC1,1.1,-9,31*,2,-7,-2
N#CC1=C(N)OC2=C(CCC/C2=C/c2ccoc2)C1c1ccoc1 (configuration not stated),2.5*,2,8,1,4,6
COc1ccccc1-n1c(CNC(=O)c2ccco2)nnc1SCC(=O)Nc1cc(C)ccc1C,1,-2,7,1,-1,-13
O=C(CN1CCN(Cc2ccc3c(c2)OCO3)CC1)N1CCc2[nH]c3ccc(F)cc3c2C1,1.1,-12,50*,6,-3,3
Cc1cc(/C=c2/sc3nc4ccccc4n3c2=O)c(C)n1-c1ccccn1,3.7*,-13,14,?,-19,?
Cc1ccc(Nc2nc(C3CC3)cs2)cc1,1.4,34*,14,?,8,?
Cc1nc2c(C#N)c(C)[nH]n2c(=O)c1Cc1ccccc1,nt,32*,nt,nt,2,nt
O=C(O)c1ccccc1S(=O)(=O)NCC(O)COc1ccc(Br)cc1 (configuration not stated),1.1,6,5,-6,-2,-2
COc1ccc(C2C(C(=O)c3ccco3)=C(O)C(=O)N2CCOCCO)cc1OC (configuration not stated),nt,-4,nt,nt,4,nt
CCCOc1ccccc1NC(=O)c1ccc(N)cc1,0.96,3,6,-2,-2,5
COC(=O)c1ccc(C2/C(=C(/O)c3ccc(OC)cc3)C(=O)C(=O)N2Cc2ccco2)cc1 (configuration not stated),nt,38*,nt,nt,5,nt
CCCOc1ccc(/C(O)=C2/C(=O)C(=O)N(CCCn3ccnc3)C2c2ccco2)cc1 (configuration not stated),nt,4,nt,nt,2,nt
CCOc1ccccc1NC(=O)CCC(=O)Nc1ccc2nc(N3CCN(C)CC3)cc(C)c2c1,0.99,1,5,3,3,-8
SMILES,Autofluor Jurkat,FPR ligand,Prostate diff,VLA-4 agonist,FPRL1 binder,VLA-4 antagonist
COC(=O)c1[nH]c(C)c(/C(O)=C2\C(=O)C(=O)N(CCCN3CCOCC3)C2c2ccccn2)c1C (configuration not stated),1,38*,15,14,-2,-42
COc1ccc(NC(=O)CSc2nccn2-c2ccccc2)c(OC)c1,0.91,5,1,4,-3,-13
Cc1cccc2cc(C#N)c(SCCN3CCCCC3)nc12,1.3,2,40*,6,-3,-6
CCOC(=O)CSc1nnc(CNC(=O)c2ccc(OC)c(OC)c2)n1C,1,0,12,-3,1,-12
COc1ccc2c(C(=O)CN(C)C3CCCCC3)c[nH]c2c1,6.7*,-5,9,?,15,?
N#CC1=C(N)N2C(=C(C#N)C13CCCCC3)SC1CCCCC12O (configuration not stated),0.95,11,17,-8,0,8
CCCc1[nH]nc2c1C(CCc1ccccc1)C(C#N)=C(N)O2 (configuration not stated),1.2,1,4,-10,2,61*
c1ccc2c(c1)CCCN2c1nc2ccccc2n2cnnc12,2.6*,-6,4,?,-6,?
CCOC(=O)c1c(C)c(C(=O)Nc2cc(F)ccc2F)c(C)n1C,1.3,4,12,?,3,?
Cc1nn(Cc2ccc(F)cc2)c(C)c1NC(=O)c1cc(-c2ccc3c(c2)OCO3)on1,1.1,0,30*,-12,2,5
CCCc1[nH]nc2c1C(c1cccc(OC(=O)c3ccco3)c1)C(C#N)=C(N)O2 (configuration not stated),1.1,-5,7,-4,3,11
O=C(C1=C(O)C(=O)N(Cc2ccco2)C1c1cccnc1)c1cc2ccccc2o1 (configuration not stated),nt,6,nt,nt,-3,nt
CCOC(=O)Nc1cc(OCC)c(NC(=O)C2CC2)cc1OCC,1.1,-4,4,0,-3,-18
Cc1ccc(C2/C(=C(/O)c3ccc(Cl)cc3)C(=O)C(=O)N2CC2CCCO2)o1 (configuration not stated),nt,60*,nt,nt,-2,nt
O=C(Nc1ccccc1C(=O)N1CCN(c2ccccc2)CC1)c1ccco1,1.1,-6,6,-6,1,2
COc1cccc(/C(O)=C2/C(=O)C(=O)N(Cc3cccnc3)C2c2ccco2)c1 (configuration not stated),nt,34*,nt,nt,26,nt
CC(C)OC(=O)c1nnn(-c2nonc2N)c1CN1CCc2ccccc2C1,1.3,43*,6,?,-10,?
CN1CCc2c(sc3c2C(=O)NC(c2cccc(OC(=O)c4cccs4)c2)N3)C1 (configuration not stated),3.2*,2,7,?,0,?
